TDP1 cell CPT: growth inhibition of DT40 Tdp1-/-;hTDP1 cells with camptothecin (screen for TDP1 inhibitors). chicken DT40 Tdp1-/-;hTDP1 cells + 20 nM CPT, ATP luminescence, 48 h. AID 686979. 12% of 420,000 active. Potency, µM (series often up to 46.2 µM), for the others: at the top dose activity change, negative = growth inhibition, hits mostly inhibitors; further: nearly all actives have a fitted effect of over 55% in size
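Chicken DT40 Tdp1-/- cells stably complemented with human TDP1 were seeded at 400 cells/well in medium containing 20 nM camptothecin, exposed to pin-transferred compounds, and grown at 37 °C for at least 48 hr. Viability was read as ATP luminescence.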
GCN5L2 inh: inhibitors of human GCN5L2 histone acetyltransferase; Q92830; GCN5L2 HAT assay, ThioGlo1 CoA-SH fluorescence; Potency, µM (doses to about 58.9 µM), for inactives: at the top dose activity change, negative = inhibition, most hits filed as inhibitors; 0.21% of 390,000 active; AID 504327
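Free CoA generated was detected with ThioGlo1 (50uM) fluorescence at Ex340nm/Em540nm, read immediately and after 20 min at room temperature. Enzyme, 20 nM in HEPES pH 7.5 buffer, saw compounds 15 min before adding 75uM H3(1-25) peptide and 70uM acetyl-CoA.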
PLK1 PBD inh: PLK1 (human) polo-box domain binding inhibition; P53350; Plk1 PBD binding of FITC phosphopeptide, fluorescence polarization; Potency, µM, for the others: max response, negative = inhibition, actives largely listed as inhibitors; 2.8% of 360,000 active; AID 720504; further: series mostly up to about 57 µM; nearly all actives have a fitted effect of over 65% in size
DT40 TDP1 no CPT: qHTS for Inhibitors of human tyrosyl-DNA phosphodiesterase 1 (TDP1): qHTS in cells in absence of CPT. DT40 Tdp1-/- hTDP1 cells, no CPT, ATP luminescence, 48 h. Potency, µM (top dose mostly 46.2 µM), inactives show top-dose activity change, negative = growth inhibition, usual class: inhibitors. 15% of 420,000 active. AID 686978, 2013; further: nearly all actives have a fitted effect of over 55% in size
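Chicken DT40 Tdp1-/- cells complemented with human TDP1, screened without camptothecin (DMSO vehicle only), 400 cells/well. Compounds pin-transferred, cells incubated at 37 °C for at least 48 hr. Growth read as ATP-dependent luminescence (CellTiter-Glo, 30 min at RT).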
VDR inh: inhibitors of human vitamin D receptor | VDR-SRC2-3 peptide fluorescence polarization, 2 h | Potency, µM, inactives show max response, negative = inhibition, usual class: inhibitors | 0.93% of 400,000 active | AID 504847
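Fluorescence polarization assay measuring small-molecule disruption of VDR binding to the coregulator peptide SRC2-3. Compounds were pin-transferred (23 nl) into the reagent mix and incubated 2 h at room temperature before reading.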
TDP1 block: blocks human tyrosyl-DNA phosphodiesterase 1 | Q9NUW8 | recombinant TDP1, AlphaScreen DNA substrate cleavage | Potency, µM (series often up to 130 µM), for inactives: at the highest dose activity change, negative = inhibition, actives largely listed as inhibitors | 0.28% of 350,000 active | AID 485290; further: nearly all actives have a fitted effect of over 40% in size
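AlphaScreen read-out: signal falls as enzyme removes the 3' tyrosine-FITC from a 5'-biotinylated DNA oligo (15 nM, 5 min, RT). Enzyme was E. coli-made recombinant Tdp1 at 1 nM, exposed to compound for 15 min beforehand; beads 10 ug/ml, 10 min.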
The depositor's hits bear a star; ? = inconclusive; nt = no result given; [ ] = remark or other dose. Shown are actives, neighbours in structure and some others; about 18% of the full set was active somewhere. The call rests on the fitted dose curve; in most records, active means well fitted curve in the direction sought with a large enough effect; inconclusive means small, poorly fitted or top-dose-only effect, or another doubt; inactive means no such curve, though single readings can be large; an effect the other way counts as inactive or inconclusive. On the % scale 0 is the no-effect control and ±100 the full control effect; potency means the concentration at half of the fitted maximal effect.

SMILES	TDP1 cell CPT	GCN5L2 inh	PLK1 PBD inh	DT40 TDP1 no CPT	VDR inh	TDP1 block
O=C(O)c1ccc(COc2ccccc2/C=C2/NC(=O)N(c3cccc(Cl)c3)C2=O)cc1	0%	?	-21%	-18%	0%	25µM*
Cc1ccc(Cl)cc1NC(=O)Cn1cc(S(=O)(=O)Cc2ccccc2Cl)c2ccccc21	?	-7%	nt	?	16%	-6%
CC(Oc1ccccc1C(N)=O)C(=O)Nc1ccc(S(=O)(=O)N2CCCC2)cc1 (centres undefined)	?	1%	2%	-28%	-13%	1%
CC(=O)c1c(C)oc2ccc(N(C(=O)Oc3ccccc3)S(=O)(=O)c3ccc(C(C)(C)C)cc3)cc12	5.2µM*	-15%	nt	9.2µM*	-6%	1%[12.3 µM]
COc1cc(OC)c(C(=O)OC(C)C(=O)Nc2cccc(C(F)(F)F)c2)cc1OC (centres undefined)	23µM*	1%	-9%	?	-25%	2%
CCCOc1ccc(-c2nn(-c3ccccc3)cc2C2NC(=O)NC(C)=C2C(=O)OC)cc1 (centres undefined)	?	-8%	nt	16µM*	-14%	nt
CCCCNC(=O)Nc1nnc(C(C)(C)C)s1	-2%	-11%	-4%	?	-2%	7%
COc1ccccc1-c1noc2ncnc(Nc3ccccc3C)c12	23µM*	-6%	-10%	15µM*	-9%	nt
O=C(Nc1ccc(F)c(Cl)c1)c1csc([C@H]2C[C@H](O)[C@@H](CO)O2)n1	21µM*	nt	-9%	?	nt	nt
CC(=O)N1CCN(Cc2cc(=O)oc3cc(C)cc(C)c23)CC1	-2%	nt	-20%	-15%	nt	nt
CCCN(CCC)CCCNC(=O)c1cc2c(-c3ccc(Cl)cc3)nn(C)c2s1	13µM*	-10%	nt	8.2µM*	9%	5%
Cc1ccc(SCc2[nH]nc3c2C(c2ccc(C)o2)C(C#N)=C(N)O3)cc1 (centres undefined)	16µM*	82%	?	16µM*	-28%	7%
CNc1nc(-c2ccccc2C(F)(F)F)nc2ccccc12	?	-4%	nt	-5%	0%	-12%[56.1 µM]
CCC1(C2CCN(C(=O)c3csc(C(C)=O)c3)CC2)NC(=O)N(CCc2scnc2C)C1=O (centres undefined)	12%[9.04 µM]	nt	nt	-14%	nt	nt
O=c1[nH]cnc2c1ncn2C1CC(O)C(CO)O1 (centres undefined)	?	1%	nt	?	4%	7%[56.1 µM]
Oc1c(CN2CCOCC2)ccc2ccccc12	?	0%	24µM*	?	?	8%
CC1Cc2cc(S(=O)(=O)N3CCCCC3C)ccc2N1C(=O)C1CCC1 (centres undefined)	?	0%	-6%	?	-4%	0%
Cc1nc([N+](=O)[O-])c(Br)n1Cc1ccc(Cl)c(Cl)c1	5.2µM*	-7%	?	2.6µM*	?	0%
c1cnc2nc(CSc3ncn[nH]3)cn2c1	-3%	-13%	-3%	-1%	-5%	3%
NC(=S)N/N=C/c1ccccc1[N+](=O)[O-]	-27%	-15%	?	-9%	-7%	nt
CCC1CCc2nc3sc(C(=O)Nc4ccc(C)cc4C)c(N)c3cc2C1 (centres undefined)	?	-4%	nt	23µM*	29%	nt
c1ccc(C[n+]2ccc3ccccc3c2)cc1	10µM*	nt	-3%	16µM*	-13%	nt

Screens as filed in PubChem BioAssay.
